From ChEMBL document CHEMBL1201862, “PubChem BioAssay data set” (2004) come the findings set out here.

The structures appear in SMILES notation. The whole screen tested about 400,000 compounds, of which about 2,100 (0.53%) were called active. Roughly 14% stayed inconclusive and do not appear here. The rule behind the calls is not given here. The sample as a whole holds a higher share of actives than the screen did.

The target of the assay is Ataxin-2 (Homo sapiens) (UniProt Q99700). Put plainly: qHTS for Inhibitors of ATXN expression. In kind it is functional.
Sequence of Ataxin-2 (Homo sapiens) (Q99700 whole entry): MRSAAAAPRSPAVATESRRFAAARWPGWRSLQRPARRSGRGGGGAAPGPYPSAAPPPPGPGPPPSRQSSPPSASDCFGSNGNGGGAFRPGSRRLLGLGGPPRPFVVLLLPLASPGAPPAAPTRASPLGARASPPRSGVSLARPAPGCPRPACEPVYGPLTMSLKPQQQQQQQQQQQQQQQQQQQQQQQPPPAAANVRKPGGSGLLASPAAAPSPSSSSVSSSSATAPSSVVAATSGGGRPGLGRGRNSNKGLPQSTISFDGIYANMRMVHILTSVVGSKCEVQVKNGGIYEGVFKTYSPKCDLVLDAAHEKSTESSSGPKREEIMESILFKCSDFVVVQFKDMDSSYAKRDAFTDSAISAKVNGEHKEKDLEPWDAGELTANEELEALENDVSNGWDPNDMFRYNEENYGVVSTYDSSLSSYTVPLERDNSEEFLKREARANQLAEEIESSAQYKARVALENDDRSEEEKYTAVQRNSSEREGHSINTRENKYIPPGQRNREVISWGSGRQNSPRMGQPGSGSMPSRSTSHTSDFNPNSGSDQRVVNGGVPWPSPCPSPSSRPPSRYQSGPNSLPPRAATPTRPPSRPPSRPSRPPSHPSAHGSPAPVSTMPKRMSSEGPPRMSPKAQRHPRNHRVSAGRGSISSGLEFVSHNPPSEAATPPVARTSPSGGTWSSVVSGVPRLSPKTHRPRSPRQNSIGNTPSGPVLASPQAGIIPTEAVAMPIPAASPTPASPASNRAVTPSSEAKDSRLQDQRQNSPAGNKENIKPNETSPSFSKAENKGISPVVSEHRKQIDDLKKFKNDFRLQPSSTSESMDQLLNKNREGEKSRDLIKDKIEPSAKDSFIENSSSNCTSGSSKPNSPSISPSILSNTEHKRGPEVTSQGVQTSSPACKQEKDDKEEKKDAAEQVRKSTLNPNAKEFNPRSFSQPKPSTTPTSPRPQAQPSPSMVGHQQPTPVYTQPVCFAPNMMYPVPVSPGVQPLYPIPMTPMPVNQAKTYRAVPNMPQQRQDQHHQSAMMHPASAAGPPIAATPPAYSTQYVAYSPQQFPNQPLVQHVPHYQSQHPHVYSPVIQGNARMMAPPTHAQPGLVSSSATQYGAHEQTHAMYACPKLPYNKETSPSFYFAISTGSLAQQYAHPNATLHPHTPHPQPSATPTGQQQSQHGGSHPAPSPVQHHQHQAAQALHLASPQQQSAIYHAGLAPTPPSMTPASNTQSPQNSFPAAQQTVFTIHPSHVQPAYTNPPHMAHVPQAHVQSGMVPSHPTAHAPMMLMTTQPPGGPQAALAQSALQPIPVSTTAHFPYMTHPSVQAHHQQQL
For the compound `CCCCn1c(C2CCCCC2)nc2cc3nc(O)c(C(C)C)nc3cc21`, the Potency is 35.5 µM (active).
As to `COc1ccccc1-c1sc2ccccc2c1C#Cc1ccc(N(C)C)cc1`, the Potency entry is “inactive”.
For the compound `CCS(=O)(=O)c1ccc(N=Nc2ccc(O)c3ncccc23)c(OC)c1`, the Potency was 25.1 µM (active).
On to `CN(C)CC(O)c1ccc(C=Cc2ccc(Cl)cc2)cc1` (configuration not stated), for which the Potency was 31.6 µM (active).
In the case of `Cc1c(CC(=O)NCCC(C)C)c(=O)oc2cc3c(cc12)CCC(C)(C)O3`, the Potency is 39.8 µM (active).
As to `O=C(NCc1ccco1)C1CCC(N2C(=O)C3C4CCC(C4)C3C2=O)CC1` (configuration not stated), the Potency entry was “inactive”.
For `CC1C/C(=C/c2ccccn2)C(=O)/C(=C/c2ccccn2)C1` (configuration not stated), the Potency is 11.9 µM (active).
Consider `COc1ccccc1C1=NC(c2ccccc2)CN1c1ccccc1` (configuration not stated), for which the Potency result was “inactive”.
The value for `CCCCC[C@H](C)N1C[C@H](COCc2ccccc2)Oc2cc(N3CC[C@H](N(C)C)C3)ccc2S1(=O)=O` was 39.8 µM (active); that for `C/C(=N\NC(=O)c1cc2ccccc2cc1O)c1cccs1` was “inactive”; that for `O=C(C[C@H]1C[C@H](C(=O)N2CCOCC2)[C@@]2(CCC3CCCC3)c3[nH]c4cc(-c5ccco5)ccc4c3CCN2C1=O)NCCN1CCOCC1` was 35.5 µM (active).
In the case of `CCc1cc2c(-c3ccccc3)cc(=O)oc2cc1OC(=O)c1cccs1` it was “inactive”.
The value for `CCCCNc1ccc2c3c(cccc13)C(=O)N(CCCC)C2=O` was “inactive”; that for `COC(=O)c1ccc(COc2cccn3c(N(C)C(=O)CCC4CCCC4)c(C)nc23)cc1` was 35.5 µM (active); that for `CCN(CC)CCNC(=O)CSc1c2c(nc3cc(Cl)ccc13)CCCC2` was 35.5 µM (active).
Take `Fc1ccc(Br)cc1C1C=C(c2ccc(Br)cc2)Nc2ncnn21` (configuration not stated): the Potency entry was “inactive”.
For the compound `C=C1[C@@H](O)[C@H](CC(C)C)N(Cc2ccccc2Br)S1(=O)=O`, the Potency is 28.2 µM (active).
Turning to `N#Cc1c(N)n(-c2cccc(C(=O)O)c2)c2nc3ccccc3nc12`, the Potency entry was “inactive”.
`C=CCC[C@H](Cc1ccc(F)cc1)C(=O)OC[C@H](Cc1c[nH]c2ccccc12)NC(=O)[C@@H](CC=C)CC(=O)N(CCO)Cc1ccccc1`: the Potency is 22.4 µM (active).
`Cc1cc(NC(=O)Nc2ccc(Cl)cc2)n(-c2ccccc2)n1`: the Potency result was “inactive”.
With `CCSC1=NCCN1S(=O)(=O)c1ccc2ccccc2c1`, the Potency result is “inactive”.
For `CC(=O)c1ccccc1NC(=O)c1cc(S(=O)(=O)N2CCOCC2)ccc1N1CCCC1`, the Potency entry was “inactive”.
`O=C1OCCN1C(=O)[C@H]1[C@H](c2ccc(F)cc2)C(c2ccc(F)cc2)=NN1c1ccccc1`: the Potency entry is “inactive”.
Regarding `Cc1cccc2c3nc4ccccc4nc3n(C)c12`, the Potency result was “inactive”.
As for `CN(Cc1ccccc1)C(=O)c1ccc(CSc2nc3cccnc3n2Cc2ccccc2F)cc1`, the Potency was 20 µM (active).
In the case of `COc1ccc(NC(S)=Nc2ccc3nsnc3c2)cc1`, the Potency entry was “inactive”.
`Cc1cccc(C)c1NC(=O)COC(=O)c1c2c(nc3ccccc13)/C(=C\c1ccc3c(c1)OCO3)CCC2`: the Potency entry was “inactive”.
Turning to `CCCN(CCC)S(=O)(=O)c1ccc(C(=O)Nc2sc3c(c2C(=O)OC)CCN(CC)C3)cc1`, the Potency entry was “inactive”.
`Cc1ccc(S(=O)(=O)N2CCN(C(=O)c3cc(S(=O)(=O)N4CCOCC4)c(Cl)cc3Cl)CC2)cc1`: the Potency result is “inactive”.
For the compound `O=C(/C=C/c1ccc(N2CCC(c3ccccc3)=N2)cc1)c1ccccc1`, the Potency result is “inactive”.
Consider `COc1ccccc1N1CCN(c2nc(CNC(=O)C3CC34CCCC4)nc3ccccc23)CC1` (configuration not stated), for which the Potency is 35.5 µM (active).
The value for `O=C(NCc1cccs1)C(Cc1ccccc1)n1cccc1` (configuration not stated) was “inactive”.
Turning to `O=[N+]([O-])c1cccc(C2CC(c3ccccc3)=NN2c2ccccc2)c1` (configuration not stated), the Potency result was “inactive”.
Take `Cc1ccc2[nH]c(SCC(=O)Nc3ccc(C(N)=O)cc3)nc2c1`: the Potency entry is “inactive”.
On to `COc1ccc2ccc3cccc[n+]3c2c1`, for which the Potency entry was “inactive”.
In the case of `O=C(Nc1ccccc1)c1nsnc1C(=O)Nc1ccccc1` it was “inactive”.
`Oc1ncnc2sc3c(c12)CN(Cc1ccccc1)CC3`: the Potency entry is “inactive”.
`CCCCc1c(-c2ccc(OC)cc2)ncn1CCc1ccccc1OC`: the Potency was 39.8 µM (active).
In the case of `CCOC(=O)c1ccc(-c2ccc(/C=N/NC(=O)c3cncc(Br)c3)o2)cc1` it was “inactive”.
As for `FC(F)(F)c1ccc(Cl)c(-n2c(S)nnc2-c2cc(C3CC3)[nH]n2)c1`, the Potency entry is “inactive”.
Consider `COc1ccc(C(=O)NCCOc2ccccc2Cl)c(OC)c1OC`, for which the Potency result was “inactive”.
For `Cc1ccc(NCC(=O)Nc2ccc(Br)cc2)cc1C`, the Potency entry was “inactive”.
As to `CCN(CC)c1ccc(/C=C(\C#N)C(=O)NCc2ccccc2)cc1`, the Potency entry is “inactive”.
In the case of `CC1CC1C(=O)OCC(=O)c1c(N)n(C)c(=O)n(C)c1=O` (configuration not stated), the Potency result is “inactive”.
The value for `Cn1c(-c2ccc(F)cc2)cnc1NCc1ccc(F)cc1F` was “inactive”.
Take `COc1ccc(/N=c2\oc3ccc(OC)cc3cc2-c2nc3ccccc3[nH]2)cc1`: the Potency is 31.6 µM (active).
Turning to `COc1cccc(/C=C/C(=O)Nc2cccc(C(C)=O)c2)c1OC`, the Potency entry is “inactive”.
With `CCOC(=O)c1c(CC(C)C)csc1/N=C/C1C(=O)CCCC1=O`, the Potency entry was “inactive”.
For `CC1Cc2ccccc2N1CC(=O)NC(=O)NC1CCCC1` (configuration not stated), the Potency entry is “inactive”.
In the case of `CC1=C(C(=O)N(C(C)C)C(C)C)CC(CC(=O)NC(c2ccccc2)c2ccccc2)C(=O)N1CCC1=CCCCC1` (configuration not stated) it was 39.8 µM (active); in that of `COc1ccc(C(=O)c2oc3ccccc3c2NC(=O)c2ccc(F)cc2)cc1`, “inactive”; in that of `N#Cc1ccc(OCC(O)CS(=O)(=O)c2ccc(F)cc2)cc1` (configuration not stated), “inactive”.
The value for `CCCC(/C=C/c1ccc(OC(C)=O)cc1)=C1/c2ccccc2C(=O)N1c1ccccc1` was “inactive”; that for `FC(F)(F)c1cc(CCN2CCNC[C@@H]2Cc2ccccc2)cc(C(F)(F)F)c1` was 25.1 µM (active); that for `COc1ccc2[nH]cc(/C=C/C(=O)c3ccccc3)c2c1` was “inactive”.
In the case of `CNC(=O)NC(=O)C(C)OC(=O)c1c2c(nc3ccccc13)/C(=C/c1cccs1)CC2` (configuration not stated), the Potency entry is “inactive”.
On to `CCCn1nc(NC(=O)c2ccco2)c2cc3cc(C)ccc3nc21`, for which the Potency result was “inactive”.
Turning to `CC(CCc1ccccc1)NCC(O)c1cccc([N+](=O)[O-])c1` (configuration not stated), the Potency result was “inactive”.
In the case of `O=C1Nc2c(Br)cc(Br)c3cccc1c23` it was “inactive”; in that of `Cc1cccc(CS(=O)(=O)c2ncc(Cl)c(C(=O)NCc3ccccc3)n2)c1`, 31.6 µM (active).
Regarding `COc1ccc(C(CNC(=O)COc2c(C)cc(C)cc2C)N2CCOCC2)cc1` (configuration not stated), the Potency result was “inactive”.
Take `Cc1ccc(Sc2nc3ccc(C)cn3c(=O)c2/C=N/O)cc1`: the Potency entry is “inactive”.
On to `C=CCn1c(SCCN2C(=O)c3ccccc3C2=O)nc2scc(-c3ccc(F)cc3)c2c1=O`, for which the Potency result was “inactive”.
On to `O=C1C=CC(=O)C(CNc2ccc(C(=O)OCc3ccccc3)cc2)=C1`, for which the Potency is 23.8 µM (active).
As for `CCn1c(=N)c(C(=O)NCCCOC)cc2c(=O)n3cccc(C)c3nc21`, the Potency entry was “inactive”.
For `COc1ccc(C[C@H]2CN3C(=NC[C@@H]3Cc3ccccc3)N2CCNC(=O)c2ccc(C)c(Br)c2)cc1`, the Potency was 22.4 µM (active).
In the case of `COc1ccc(NC(=O)c2c(NCc3sccc3C)sc3c2CCCCC3)c(OC)c1`, the Potency was 39.8 µM (active).
For the compound `O=C(COC(=O)c1ccc(Cl)nc1)Nc1ccc2c(c1)CCC2`, the Potency result is “inactive”.
As for `Cc1cc(C(F)(F)F)c(C#N)c(SCC(=O)Nc2nc3cc(Br)ccc3s2)n1`, the Potency result is “inactive”.
Take `CC1CCC(NC(=O)CN2C(=O)C3CC=CCC3C2=O)CC1` (configuration not stated): the Potency result was “inactive”.
For the compound `Cc1cccc(-n2c(SCC(N)=O)nc3c(oc4ccccc43)c2=O)c1`, the Potency is 20 µM (active).
The value for `O=C(CN1C(=O)NC2(CCCCC2)C1=O)Oc1ccc2c(C(F)(F)F)cc(=O)oc2c1` was “inactive”; that for `COc1ccc(Cn2c(SCC#N)nc3ccc(N4CCOCC4)cc3c2=O)cc1` was “inactive”.
Consider `CN(C)CCOCCOc1ccc(Cl)c2ccccc12`, for which the Potency entry was “inactive”.
The value for `COCc1cc(C)nc2sc(C(=O)Nc3ccccc3Br)c(N)c12` was “inactive”.
In the case of `COc1ccccc1NCC(=O)N/N=C/c1sccc1C` it was “inactive”; in that of `CCN=C(S)N(CCc1c(C)[nH]c2ccc(C)cc12)Cc1cccnc1`, “inactive”; in that of `Cc1ccc(Nc2nc(N)nc(CSc3nc4ccccc4s3)n2)cc1`, 39.8 µM (active).
For `CC(C)(C)N(CC#CCC(O)(c1ccccc1)c1ccccc1)CCO`, the Potency entry is “inactive”.
As for `COc1ccc(C(=O)CC(SCC(NC(C)=O)C(=O)O)c2ccc(Cl)cc2)cc1OC` (configuration not stated), the Potency is 31.6 µM (active).
In the case of `Cc1cccc(NC(=O)CSc2nc3ccc(NC(=O)c4ccco4)cc3s2)c1`, the Potency was 39.8 µM (active).
`O=C1CCCC(O)=C1Sc1cc(Cl)c(Cl)cc1Cl`: the Potency entry was “inactive”.
The value for `CN(C)CCCNC(=O)C[C@H]1C[C@H](C(=O)N2CCOCC2)[C@@]2(CCC3CCCC3)c3[nH]c4cc(-c5ccco5)ccc4c3CCN2C1=O` was 35.5 µM (active); that for `CC(=O)c1cccc(NC(=O)C(C)OC(=O)c2cccc(S(=O)(=O)N3CCN(C)CC3)c2)c1` (configuration not stated) was “inactive”.
In the case of `COc1ccccc1CNC(=O)Nc1nc(C(N)CCc2ccccc2)cs1` (configuration not stated) it was 39.8 µM (active); in that of `COc1ccc(OC)c([N+]2=C3SCCCN3C(O)(c3ccccc3)C2)c1` (configuration not stated), “inactive”.
In the case of `Cc1cc(NCCO)c2cc(O)ccc2n1` it was “inactive”; in that of `COc1cccc(-n2cnnc2SCC(=O)NC2CC2)c1`, “inactive”; in that of `COc1ccc2c3c(cccc13)C(=O)CC2`, “inactive”.
`CCCCOC(=O)c1ccc(NC(=O)/C(C#N)=C/c2ccc(-c3ccccc3)o2)cc1`: the Potency result was “inactive”.
`COC(=O)[C@@]1(Cc2ccc(F)cc2)[C@H]2c3cc(C(=O)N(C)C)n(Cc4ccc(C)o4)c3C[C@H]2CN1C(=O)c1ccccc1`: the Potency was 35.5 µM (active).
With `O=C(Nc1ccc(Cl)c(S(=O)(=O)N2CCOCC2)c1)c1ccc(OCC2CCCO2)cc1` (configuration not stated), the Potency is 11.2 µM (active).
The value for `COc1cc(/C=C(\CC(=O)O)c2nc3ccccc3s2)cc(OC)c1O` was “inactive”.
Consider `CCCCc1c(-c2ccccc2OC)ncn1Cc1ccc(-c2ccccc2)cc1`, for which the Potency was 22.4 µM (active).
`C/C(CC(=O)Nc1ccc2c(c1)OCCO2)=N\NC(=O)COc1ccccc1C`: the Potency result was “inactive”.
The value for `C=Cc1ccc(Cn2c(C(=O)O)c(CNCCc3ccco3)c3ccc(C)cc32)cc1` was 22.4 µM (active); that for `CCc1cc2c(CN3CCN(C)CC3)cc(=O)oc2cc1O` was “inactive”; that for `COc1cccc(C2Oc3ccccc3C3CC(c4cccs4)=NN32)c1` (configuration not stated) was “inactive”.
As for `O=C(Nc1ccc2c(c1)OCCO2)c1cccc2nc3ccccc3nc12`, the Potency is 35.5 µM (active).
Turning to `COc1ccccc1CCNC(=O)Cc1c(C)c2ccc(O)cc2oc1=O`, the Potency entry was “inactive”.
In the case of `CCCCNC(=O)c1cc2nc(-c3ccc(OC)cc3)cc(C(F)(F)F)n2n1` it was “inactive”; in that of `CCOc1ccc(C2C(C(=O)OC)=CN(C(C)c3ccccc3)C=C2C(=O)OC)cc1` (configuration not stated), “inactive”.
